Data taken from the supplement of paper PMC10849652.
The full data set covers some 7,900 targets. This sample favours those with a hit. About 0.6% of all pairs of compound and target were hits.

Compound: c1cn2cc(-c3ccc4cn[nH]c4c3)nc(Nc3ccc(N4CCOCC4)cc3)c2n1 [entospletinib]
Assay: log2 fold change, soluble protein after heating vs DMSO (PISA); higher = thermal stabilisation; K562 cells, 10 uM, 30 min; active = over 0.2 and 3.5 SD of the protein, either way, in both replicates (recomputed)
How it was run: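 K562 cells at 2×10^6 cells/mL were treated for 30 min with 10 μM compound, and aliquots were heated for 3 min over 48°C-58°C before pooling. Extraction used PBS with 0.5% NP-40 at 4°C, and soluble protein was the supernatant after 21,000xg for 90 min, measured by TMTpro 16plex LC-MS/MS with channel sums equalised. Thermal stability values, relative to control samples and from duplicates, are log2 fold changes.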

Chain of UniProt Q92604 (Q92604 whole entry, looked up): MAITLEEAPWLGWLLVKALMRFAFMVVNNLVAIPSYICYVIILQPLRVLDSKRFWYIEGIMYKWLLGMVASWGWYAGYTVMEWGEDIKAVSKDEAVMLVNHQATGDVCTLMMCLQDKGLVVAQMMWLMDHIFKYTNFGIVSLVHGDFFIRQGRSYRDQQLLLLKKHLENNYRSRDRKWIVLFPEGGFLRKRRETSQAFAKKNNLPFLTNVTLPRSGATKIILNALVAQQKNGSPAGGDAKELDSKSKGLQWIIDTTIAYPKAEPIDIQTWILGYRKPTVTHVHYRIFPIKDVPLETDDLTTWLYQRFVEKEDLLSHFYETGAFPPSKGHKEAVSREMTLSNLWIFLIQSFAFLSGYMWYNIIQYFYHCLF
Chain of UniProt P32019 (P32019 whole entry, looked up): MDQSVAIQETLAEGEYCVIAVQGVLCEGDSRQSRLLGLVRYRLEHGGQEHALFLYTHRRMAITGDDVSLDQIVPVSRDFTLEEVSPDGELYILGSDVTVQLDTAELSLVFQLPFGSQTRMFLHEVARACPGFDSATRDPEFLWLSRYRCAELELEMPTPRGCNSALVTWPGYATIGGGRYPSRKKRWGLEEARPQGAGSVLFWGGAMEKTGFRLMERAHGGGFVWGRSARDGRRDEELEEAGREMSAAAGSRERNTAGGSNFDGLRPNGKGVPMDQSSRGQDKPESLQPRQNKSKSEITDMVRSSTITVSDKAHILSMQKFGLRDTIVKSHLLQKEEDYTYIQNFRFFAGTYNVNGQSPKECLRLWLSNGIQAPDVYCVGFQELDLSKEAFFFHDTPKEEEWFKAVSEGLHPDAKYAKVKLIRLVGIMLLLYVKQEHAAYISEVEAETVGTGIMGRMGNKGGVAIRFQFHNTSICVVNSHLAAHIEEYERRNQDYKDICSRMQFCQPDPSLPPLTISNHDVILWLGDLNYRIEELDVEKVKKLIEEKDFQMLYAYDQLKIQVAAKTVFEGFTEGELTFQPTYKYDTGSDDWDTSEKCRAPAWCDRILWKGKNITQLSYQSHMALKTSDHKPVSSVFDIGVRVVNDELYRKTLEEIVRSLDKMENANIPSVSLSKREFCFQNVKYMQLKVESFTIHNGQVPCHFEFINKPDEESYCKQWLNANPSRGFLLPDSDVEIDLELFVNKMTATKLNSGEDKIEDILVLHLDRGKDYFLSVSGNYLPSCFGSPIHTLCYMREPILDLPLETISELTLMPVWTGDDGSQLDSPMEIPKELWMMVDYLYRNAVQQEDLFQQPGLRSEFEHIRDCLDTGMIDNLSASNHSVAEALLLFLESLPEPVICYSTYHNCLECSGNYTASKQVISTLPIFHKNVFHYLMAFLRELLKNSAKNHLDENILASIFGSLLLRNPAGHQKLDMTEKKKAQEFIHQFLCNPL
Chain of UniProt Q9HCC0 (Q9HCC0 whole entry, looked up): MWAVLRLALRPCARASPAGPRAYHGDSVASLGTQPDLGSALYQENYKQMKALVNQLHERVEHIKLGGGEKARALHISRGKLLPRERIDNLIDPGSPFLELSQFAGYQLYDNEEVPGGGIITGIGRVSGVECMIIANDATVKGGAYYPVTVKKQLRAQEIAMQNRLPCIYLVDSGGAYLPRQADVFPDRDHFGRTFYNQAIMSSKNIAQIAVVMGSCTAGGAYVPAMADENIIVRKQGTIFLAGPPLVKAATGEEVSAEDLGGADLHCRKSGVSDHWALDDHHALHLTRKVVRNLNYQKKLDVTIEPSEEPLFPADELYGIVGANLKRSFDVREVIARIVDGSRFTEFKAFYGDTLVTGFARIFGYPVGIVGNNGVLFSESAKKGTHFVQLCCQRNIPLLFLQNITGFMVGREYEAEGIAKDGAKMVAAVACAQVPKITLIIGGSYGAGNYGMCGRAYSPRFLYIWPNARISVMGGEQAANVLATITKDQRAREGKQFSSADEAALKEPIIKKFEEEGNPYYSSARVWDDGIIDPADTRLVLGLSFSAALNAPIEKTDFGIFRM
Chain of UniProt Q14145 (Q14145 whole entry, looked up): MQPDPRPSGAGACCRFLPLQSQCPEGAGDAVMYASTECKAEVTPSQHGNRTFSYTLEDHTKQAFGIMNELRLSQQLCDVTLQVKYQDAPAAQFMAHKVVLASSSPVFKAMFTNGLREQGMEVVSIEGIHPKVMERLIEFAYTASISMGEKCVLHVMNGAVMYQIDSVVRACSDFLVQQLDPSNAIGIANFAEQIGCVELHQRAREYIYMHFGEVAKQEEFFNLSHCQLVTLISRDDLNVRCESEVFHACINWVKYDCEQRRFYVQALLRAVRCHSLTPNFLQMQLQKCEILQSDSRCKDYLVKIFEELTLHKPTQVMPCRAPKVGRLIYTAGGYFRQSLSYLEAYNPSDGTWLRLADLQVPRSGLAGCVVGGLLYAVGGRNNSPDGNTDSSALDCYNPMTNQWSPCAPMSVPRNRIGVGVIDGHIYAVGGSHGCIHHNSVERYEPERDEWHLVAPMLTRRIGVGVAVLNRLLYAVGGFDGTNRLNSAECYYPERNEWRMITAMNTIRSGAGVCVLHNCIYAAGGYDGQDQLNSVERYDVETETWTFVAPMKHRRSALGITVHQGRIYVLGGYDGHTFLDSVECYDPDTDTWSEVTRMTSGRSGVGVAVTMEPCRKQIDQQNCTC
Chain of UniProt Q96LU5 (Q96LU5 whole entry, looked up): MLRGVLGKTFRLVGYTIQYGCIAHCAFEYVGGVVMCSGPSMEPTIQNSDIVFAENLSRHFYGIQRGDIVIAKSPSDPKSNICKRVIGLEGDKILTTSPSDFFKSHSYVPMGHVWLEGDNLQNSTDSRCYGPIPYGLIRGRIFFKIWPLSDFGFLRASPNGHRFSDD
Chain of UniProt Q6NUT3 (Q6NUT3 whole entry, looked up): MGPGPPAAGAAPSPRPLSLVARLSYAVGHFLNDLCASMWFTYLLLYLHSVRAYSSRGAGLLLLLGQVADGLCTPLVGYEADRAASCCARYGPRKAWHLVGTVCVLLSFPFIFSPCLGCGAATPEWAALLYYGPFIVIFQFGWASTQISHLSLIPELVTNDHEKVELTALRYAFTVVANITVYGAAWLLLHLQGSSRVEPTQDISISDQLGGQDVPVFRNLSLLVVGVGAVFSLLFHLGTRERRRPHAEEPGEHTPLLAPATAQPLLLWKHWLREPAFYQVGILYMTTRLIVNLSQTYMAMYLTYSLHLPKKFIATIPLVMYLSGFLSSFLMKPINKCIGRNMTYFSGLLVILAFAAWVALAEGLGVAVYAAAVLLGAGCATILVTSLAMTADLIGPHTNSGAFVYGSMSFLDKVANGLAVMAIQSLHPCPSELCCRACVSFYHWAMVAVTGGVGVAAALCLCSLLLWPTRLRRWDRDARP
Chain of UniProt Q9BQD3 (Q9BQD3 whole entry, looked up): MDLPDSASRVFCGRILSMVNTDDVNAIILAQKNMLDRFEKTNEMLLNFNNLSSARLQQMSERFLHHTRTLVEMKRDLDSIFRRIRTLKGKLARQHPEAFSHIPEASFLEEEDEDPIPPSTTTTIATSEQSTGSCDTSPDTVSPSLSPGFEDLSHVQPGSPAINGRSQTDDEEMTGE
Chain of UniProt O95279 (O95279 whole entry, looked up): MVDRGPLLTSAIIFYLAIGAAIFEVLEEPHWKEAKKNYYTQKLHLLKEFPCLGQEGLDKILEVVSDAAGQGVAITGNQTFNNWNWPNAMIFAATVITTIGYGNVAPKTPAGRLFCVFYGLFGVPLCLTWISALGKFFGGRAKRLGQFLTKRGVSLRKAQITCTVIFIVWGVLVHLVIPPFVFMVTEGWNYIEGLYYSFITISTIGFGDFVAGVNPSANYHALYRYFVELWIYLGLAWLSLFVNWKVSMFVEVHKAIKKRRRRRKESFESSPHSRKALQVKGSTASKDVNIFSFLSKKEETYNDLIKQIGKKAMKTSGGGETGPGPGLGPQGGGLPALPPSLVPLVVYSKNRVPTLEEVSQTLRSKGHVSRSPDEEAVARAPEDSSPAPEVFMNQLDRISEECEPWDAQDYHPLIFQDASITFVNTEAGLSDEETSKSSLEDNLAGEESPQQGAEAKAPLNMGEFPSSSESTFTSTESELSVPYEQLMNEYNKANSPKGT

log2 fold change, inactive:
INPP5B (UniProt P32019) 0.026
MCCC2 (UniProt Q9HCC0) -0.002
LTN1 isoform 3 (UniProt O94822) -0.001
LPGAT1 (UniProt Q92604) -0.069
KXD1 (UniProt Q9BQD3) 0.016
MFSD12 isoform 3 (UniProt Q6NUT3) -0.089
IMMP1L (UniProt Q96LU5) -0.172
LRBA (UniProt P50851) -0.002
KEAP1 (UniProt Q14145) 0.101
KCNK5 (UniProt O95279) 0.171
